# Data published in the supplement of paper PMC10338343.
# ± gives the standard deviation. In all, about 5,500 sequences were measured (“pre-steady-state target cleavage rate”: median about 0.1, highest 2% from about 0.64 on). For the sample, the highest values were picked, then their nearest neighbours and some sequences at random.
# System: MIWI (PIWIL1) piRISC loaded with piRNA #2 (30 nt)
# Experiment: pre-steady-state target cleavage rate (min^-1); MIWI and MILI are mouse PIWI proteins and EfPiwi is from a freshwater sponge; tags in brackets are library labels; higher = faster piRNA-guided slicing of the target
# Conditions: guide: piRNA #2 5'p-UUAGGUAACCCAGUAGAUCCAGAGGAAUUC; auxiliary factor: 500 nM mouse GTSF1
# Protocol: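 Cleave-'n-Seq: a library of target RNAs (target site embedded in constant flanks, ACAGCATTCCGCGTTAGTGATATCCG... 5' flank; DNA-blocked outside the site) at 0.1 nM was incubated with 1 nM active mouse MILI or MIWI piRISC (synthetic 5'-monophosphorylated piRNA guide) with or without 500 nM mouse GTSF1 at 33 °C for 1 min to 16 h. Uncleaved targets were sequenced and normalised to non-target controls, and the pooled three trials were fitted to a burst-and-steady-state model to give the pre-steady-state cleavage rate (min^-1; k3 is constrained to at most 1e-4). Sequence is the target site only; target names encode pairing extent (gX:gY) and contiguous / 1-mismatch / 2-mismatch / bulge geometry. Fits with R² ≤ 0 are excluded.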
row,Sequence,pre-steady-state target cleavage rate
1,CUUAUCCUCUGGAUCUAGUGGGAUACCUAA,0.0912 ± 0.02
2,CAAUUCCUCUGGAUCUACUGGGAUACCUUA,0.219 ± 0.046
3,CUUAAGGUCUGCAUCUAGUGGGUUACCUAA,0.0327 ± 0.0059
4,GAAUUCCUCUCGAUCUACUGGGUUACCUAA,0.642 ± 0.068
5,CUUAAGCUCUGGAACUACUCGGUUACCUAA,0.0422 ± 0.011
6,CUUAACCUCUGGUUCUACUGGGUUACCUAA,0.479 ± 0.042
7,GUAUUCCUCUCGAUCUACUGGGUUACCUAA,0.193 ± 0.044
8,CUUUUCCUCUCGAUCUUCUGGGUUACCUAA,0.63 ± 0.051
9,CUUAAGGACGGAUCUACUGGGUUACCUAA,0.0543 ± 0.039
10,CUUAACGUCUCGAUCUACUGGGUUACCUAA,0.357 ± 0.041
11,CUUAAGGUCUGGAUCUUCUGGGUAACCUAA,0.0193 ± 0.011
12,GAAUUCCUCUGGUUCUACUGGGUUACGUAA,0.618 ± 0.035
13,CUAUUCCACUGGAUCUACUGGGUUACCUAA,0.588 ± 0.061
14,GAAUUCCACUGGAUCUACUCGGUUACCUAA,0.193 ± 0.022
15,CUAUUCCUCUUGAUCUACUGGGUUACCUAA,0.767 ± 0.04
16,CUAUUCCUCCUGGAUCUACUGGGUUACCUAA,0.613 ± 0.06
17,GAAUACCUCUGGAUCUACUGGGUUACGUAA,0.609 ± 0.038
18,CUAUUCCUCUGGAUCUACUGGGUUACGUAA,0.63 ± 0.047
19,CUUAAGCUCUGGAUCUACUGGGUUACCUCAA,0.0988 ± 0.015
20,CAAUUCCUCUCGAUGUACUGGGUUACCUAA,0.672 ± 0.056
21,GAAUUCCUCUGAGAUCUACUGGGUUACCUAA,0.381 ± 0.046
22,GAAUUCCUCUGGAUCUACUGGGUUUGGUAA,0.244 ± 0.061
23,CUUAAGGUCUGGAUCUACAGGGUUACCUUA,0.0564 ± 0.011
24,CUAUUCCUCUGGAUCUUCUGGGUUACCUAA,0.412 ± 0.054
25,CUUAAGGACUGGAUCUUCUGGGUUACCUAA,0.0593 ± 0.037

row,Sequence,pre-steady-state target cleavage rate
1,CUUUUCCUCUGGAUAUACUGGGUUACCUAA,0.628 ± 0.04
2,CUUUUCCUCUGGCAUCUACUGGGUUACCUAA,0.331 ± 0.089
3,CUUAACCACUGGAACUACUGGGUUACCUAA,0.292 ± 0.025
4,CUAUGCCUCUGGAUCUACUGGGUUACCUAA,0.275 ± 0.037
5,GAAUUCCUCAGGAUCUACUGCGUUACCUAA,0.518 ± 0.048
6,CUUAAGGACUGGAUCUACUGGGUUACCAUAA,0.051 ± 0.039
7,CUUAUCCUCUGGAUCUACUCCGUUACCUAA,0.021 ± 0.009
8,CUAUUCCUCUGGAUCAACUGGGUUACCUAA,0.44 ± 0.051
9,CUAUUCCACUGGAUCUACUCGGUUACCUAA,0.0817 ± 0.018
10,CUUUUCCUCUGGAUCUACGGGUUACCUAA,0.0476 ± 0.0059
11,CUUAAGGAGAGGAUCUACUGGGUUAACCUAA,0.00722 ± 0.0036
12,CAAUUCCUCUGGAUCUACAGGGUUAGCUAA,0.157 ± 0.054
13,CUAUUCCUCUCGGAUCUACUGGGUUACCUAA,0.575 ± 0.089
14,CUUUUCCUCUUGGAUCUACUGGGUUACCUAA,0.346 ± 0.033
15,CUAUUCCUCUCGAUCUACUGGGUUACCUUA,0.583 ± 0.056
16,CAAUUCCUCCGGAUCUACUGGGUUACCUAA,0.677 ± 0.096
17,CUUAUCCUCUGGAUCUACUGGAUUACCUAA,0.402 ± 0.049
18,CAAUUCCUCUGGAUCUACUGGGUUACCUGA,0.328 ± 0.086
19,GAAUUCCUCUGGAUCUACUGGGUUACCAUAA,0.383 ± 0.049
20,CUUAAGGUCUGGAUCUCCUGGGUUACCUAA,0.0565 ± 0.013
21,CUUAUCCUCUGGAUCUACAGGGUAACCUAA,0.128 ± 0.023
22,GAAUUCCUCUGGAUCUAGUGGGAUACCUAA,0.0616 ± 0.011
23,CUUAAGCUCUGGAUCUACUGGCUUACCUAA,0.0576 ± 0.012
24,GAAUUCCUCUGGUUCUACUGGGUUACCUUA,0.427 ± 0.064
25,CAAUUCCUCUGGAUCUACUGGGUUACCAAA,0.509 ± 0.068

row,Sequence,pre-steady-state target cleavage rate
1,CUUAACCUCUGGAUAUACUGGGUUACCUAA,0.552 ± 0.042
2,CUAUUCCUGUGGAUCUACUGGCUUACCUAA,0.0662 ± 0.017
3,CUUAUCCACUGCAUCUACUGGGUUACCUAA,0.314 ± 0.018
4,CAAUUCCACUCGAUCUACUGGGUUACCUAA,0.798 ± 0.047
5,GAAUUCCUCUGGAUCUACUGUGUUACCUAA,0.673 ± 0.06
6,CUUUUCCUCUGGAUCUACUGUGUUACCUAA,0.751 ± 0.048
7,CAUUUCCUCUGGAUCUACUGGGUUACGUAA,0.622 ± 0.062
8,CUUUUCCUCUGGACCUACUGGGUUACCUAA,0.157 ± 0.02
9,CUUUUCCUCUCGAUCAACUGGGUUACCUAA,0.553 ± 0.039
10,CUAUUCCUCACGAUCUACUGGGUUACCUAA,0.659 ± 0.042
11,GAAUUCCUCUCGAUCUACUGGGUUACCUUA,0.629 ± 0.069
12,CUAAACCUCUGGAUCUACUGGGUUACCUAA,0.266 ± 0.04
13,CAAUUCCUCUAGGAUCUACUGGGUUACCUAA,0.434 ± 0.048
14,CUUUUCCUCAGGAUCUACUGCGUUACCUAA,0.524 ± 0.062
15,CUUUUCCUCAGGAUCUACUGGGUUAGCUAA,0.133 ± 0.041
16,CAAUUCCUCUAGAUCUACUGGGUUACCUAA,0.807 ± 0.047
17,GAAUUCCUCUGGAUACUACUGGGUUACCUAA,0.373 ± 0.056
18,GAAUUCCUCACGAUCUACUGGGUUACCUAA,0.697 ± 0.051
19,CUAAUCCUCUGGAUCUACUGGGUUACCUAA,0.412 ± 0.061
20,CAUUUCCUCUCGAUCUACUGGGUUACCUAA,0.808 ± 0.052
21,CUUAAGGAGACCUUCCUACUGGGUUACCUAA,0.00294 ± 0.0029
22,CUAUUCCUCUGGCUCUACUGGGUUACCUAA,0.612 ± 0.042
23,CUAAUCCUCUCGAUCUACUGGGUUACCUAA,0.631 ± 0.042
24,CUUAUCCUCUCGAUCUACUGGGUUACGUAA,0.728 ± 0.046
